Out of some 390,000 compounds screened, about 4,700 (1.2%) were called active. Not shown: some 4% with an inconclusive outcome. Calls follow the shape of the dose curve; as a rule, active = well fitted inhibition curve with a large enough effect; inconclusive = small, poorly fitted or top-dose-only effect, or another doubt; inactive = no such curve, though single readings can be large or run the other way. This excerpt belongs to a sample that is enriched for actives.
% is scaled to controls: 0 for no effect and ±100 for the full control effect; potency is read from the fitted curve at half-maximal effect.

Chain of DNA polymerase eta (Homo sapiens) (Q9Y253 whole entry, looked up): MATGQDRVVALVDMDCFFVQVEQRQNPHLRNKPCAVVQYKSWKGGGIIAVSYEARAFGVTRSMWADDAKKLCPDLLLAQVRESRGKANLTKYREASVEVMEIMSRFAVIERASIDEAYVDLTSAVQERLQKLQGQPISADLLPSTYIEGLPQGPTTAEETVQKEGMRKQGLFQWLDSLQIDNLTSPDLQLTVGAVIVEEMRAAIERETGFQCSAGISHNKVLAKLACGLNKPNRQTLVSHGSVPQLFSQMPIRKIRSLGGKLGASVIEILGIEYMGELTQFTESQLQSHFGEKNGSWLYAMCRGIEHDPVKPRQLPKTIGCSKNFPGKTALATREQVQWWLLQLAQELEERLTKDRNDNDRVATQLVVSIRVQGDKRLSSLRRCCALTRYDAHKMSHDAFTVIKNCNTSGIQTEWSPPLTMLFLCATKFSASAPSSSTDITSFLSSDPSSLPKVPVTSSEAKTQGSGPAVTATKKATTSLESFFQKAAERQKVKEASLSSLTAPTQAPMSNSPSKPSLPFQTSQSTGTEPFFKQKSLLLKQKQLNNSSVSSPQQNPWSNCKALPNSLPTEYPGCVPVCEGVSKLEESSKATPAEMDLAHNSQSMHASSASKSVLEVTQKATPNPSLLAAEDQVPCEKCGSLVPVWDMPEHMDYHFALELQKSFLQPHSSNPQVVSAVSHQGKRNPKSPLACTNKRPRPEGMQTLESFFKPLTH

The test has as its target DNA polymerase eta (Homo sapiens) (UniProt Q9Y253). In words: qHTS for Inhibitors of Polymerase Eta. Conditions: recombinant Pol eta, fluorescent DNA replication assay; series mostly up to 114 µM; activity change, negative = inhibition: at the top concentration. The source says: The Y-family of DNA polymerases, such as Pol eta, are specifically involved in DNA repair. Pol eta copies undamaged DNA with a lower fidelity than other DNA-directed polymerases. However, it accurately replicates UV-damaged DNA; when thymine dimers are present, this polymerase inserts the complementary nucleotides in the newly synthesized DNA, thereby bypassing the lesion and suppressing the mutagenic effect of UV-induced DNA damage. […] Thus, while pol eta's (and most likely iota's) normal function is to protect humans against the deleterious consequences of DNA damage, under certain conditions they can have deleterious effects on human health. As a consequence, we propose to utilize a high throughput replication assay to identify small molecule inhibitors of pol eta. In a collaboration between the National Institute of Child Health & Human Development (NICHD) and NIH Chemical Genomics Center, a high-throughput, fluorescent screen was developed to screen the NIH Molecular Libraries Small Molecule Repository (MLSMR). This screen is used to identify inhibitors of pol eta. NIH Chemical Genomics Center [NCGC] NIH Molecular Libraries Probe Centers Network [MLPCN] MLPCN Grant: MH090825 Assay Submitter (PI): Roger Woodgate, NICHD)
Three microliters of reagents (buffer in column 3 and 4 as negative control and 10 nM Pol eta in columns 1, 2, and 5-48) were dispensed into a 1,536-well black solid-bottomed plate. Compounds (23 nL) were transferred via Kalypsys pin tool equipped with 1536-pin array. The plates were then incubated for 15 min at room temperature, and 1 µL substrate (50 nM final concentration) was added to start the reaction and kinetically read twice at 0 min and 10 min on the Viewlux reader
On to `CCC(=O)N1c2ccc(S(=O)(=O)NCc3ccco3)cc2CC1C` (stereo not given), for which the Potency is 56.2 µM (active).

Consider `Cc1cc(C)c2nc(-c3ccco3)cc(C(=O)O)c2c1`, for which the Potency is 22.4 µM (active).

Regarding `O=C(CSc1nc2nccnc2c(=O)n1CCc1c[nH]c2ccccc12)Nc1ccccc1F`, the “activity change, negative = inhibition” value was -13.3% (inactive).

`O=[N+]([O-])c1ccc(C=Nc2ccc(Cl)cc2Cl)s1`: the Potency was 89.1 µM (active).

In the case of `CC1CCCN(c2csc3ccc(F)cc3c2=O)C1` (stereo not given), the “activity change, negative = inhibition” value is -18.2% (inactive).

In the case of `CCc1ccc(NC(=O)c2sc3nc4c(cc3c2N)CN(CC)CC4)cc1`, the “activity change, negative = inhibition” value was 4.03% (inactive).

`Cn1c(=O)c2c(nc(Oc3ccc(C#N)cc3)n2Cc2ccc(Cl)cc2Cl)n(C)c1=O`: the “activity change, negative = inhibition” value was -8.3% (inactive).

As for `COc1ccc(S(=O)(=O)Nc2cc3c(C(=O)OC(C)C)c(C)oc3c3ccccc23)cc1`, the “activity change, negative = inhibition” value was -13.5% (inactive).

As to `CCOC(=O)C1=C(C)OC(N)=C(C#N)C1c1cncc(-c2ccc(F)cc2)c1` (stereo not given), the “activity change, negative = inhibition” value was -10.5% (inactive).

Turning to `Nc1ccc2[nH]c(=S)sc2c1`, the Potency is 22.4 µM (active).

`O=C(O)CN1c2cccc3cccc(c23)S1(=O)=O`: the Potency was 28.2 µM (active).

Regarding `O=C1/C(=C/c2cccs2)SC(=S)N1C1CCS(=O)(=O)C1` (stereo not given), the “activity change, negative = inhibition” value was -23.4% (inactive).

Consider `CCOC(=O)C1=C(c2ccccc2)Nc2ncnn2C1c1ccc(Cl)cc1` (stereo not given), for which the “activity change, negative = inhibition” value was -18.3% (inactive).

Take `CCOC(=O)C1=C(c2ccccc2)NC(=O)NC1c1cc(OC)c(OC)cc1OC` (stereo not given): the “activity change, negative = inhibition” value is 5.55% (inactive).

Consider `Cc1cccc(N2CCN(c3ccc(C(=O)O)cc3NC(=O)c3ccccc3F)CC2C)c1` (stereo not given), for which the “activity change, negative = inhibition” value was -3.62% (inactive).

On to `Cc1ccccc1C(=O)Nc1nnc(S(=O)(=O)N(C)c2ccc(Cl)cc2)s1`, for which the “activity change, negative = inhibition” value was -1.26% (inactive).

Turning to `CCOC(=O)c1ccc(NC(=O)Cn2c(=O)cc(C)c3c(C)nn(-c4cccc(F)c4)c32)cc1`, the “activity change, negative = inhibition” value is -12% (inactive).

As to `C=CCC(CC=C)(C(N)=O)c1ccccc1`, the “activity change, negative = inhibition” value is -13.7% (inactive).

Turning to `CC(=O)c1ccc(NS(=O)(=O)c2ccc(-c3cc(C)no3)s2)cc1`, the “activity change, negative = inhibition” value was 7.23% (inactive).

Take `COc1cc(/C=C2/C(=O)NN(c3cccc(Cl)c3)C2=O)cc(Br)c1O`: the Potency is 89.1 µM (active).

With `COc1ccccc1Cc1nc2ccccc2nc1SCC(=O)N1CCCc2ccccc21`, the “activity change, negative = inhibition” value is 6.87% (inactive).

For the compound `O=C(C1=C(O)C(=O)N(CCOCCO)C1c1ccccn1)c1cccs1` (stereo not given), the “activity change, negative = inhibition” value is -5.89% (inactive).

As to `CC1CCN(c2ccc(C(=O)NCc3ccc4c(c3)OCO4)cc2[N+](=O)[O-])CC1`, the “activity change, negative = inhibition” value is -26.9% (inactive).

Consider `CC(=O)c1ccc(NC(=O)c2nc(-c3ccc(C)cc3)n3c2CCCCC3)cc1`, for which the “activity change, negative = inhibition” value is -12.9% (inactive).

Take `Cc1ccc(Oc2c(C(F)(F)F)oc3c(CN4CCCCC4)c(O)ccc3c2=O)cc1`: the “activity change, negative = inhibition” value was -5.48% (inactive).

For the compound `CSC1=N/C(=C\C=C\c2cccs2)C(=O)S1`, the Potency was 17.8 µM (active).

As for `CCOc1ccccc1C(=O)Nc1ccc(S(=O)(=O)N2CCCCC2c2cccnc2)cc1` (stereo not given), the “activity change, negative = inhibition” value is -5.58% (inactive).

For `CCc1cccc(NC(=O)CN(C)S(=O)(=O)c2ccc3[nH]c4c(c3c2)CCCC4)c1`, the “activity change, negative = inhibition” value is -8.51% (inactive).

As to `COc1ccc(NC(=O)CCCc2nnc3n(CCC(C)C)c(=O)c4sccc4n23)c(OC)c1`, the “activity change, negative = inhibition” value was -2.66% (inactive).

With `Cc1ccccc1NC(=O)c1ccc(COc2ccc3c(C)cc(=O)oc3c2)cc1`, the “activity change, negative = inhibition” value is 20.7% (inactive).

As to `O=C(Cc1ccc(S(=O)(=O)N2CCCC2)s1)NC1CCCCCC1`, the Potency is 14.1 µM (active).

As to `Cc1ccccc1N1CC(C(=O)Nc2nnc(SCCC3OCCO3)s2)CC1=O` (stereo not given), the Potency was 20 µM (active).

`O=C1CSC(=S)N1/N=C/c1ccc(O)c([N+](=O)[O-])c1`: the Potency was 6.31 µM (active).

For `CC(=O)c1ccc(NC(=O)CSc2c(C(C)C)cnc3c2c(=O)n(C)c(=O)n3C)cc1`, the “activity change, negative = inhibition” value was -13.3% (inactive).

`CCCCn1c(=N)c(S(=O)(=O)c2ccccc2)cc2c(=O)n3cccc(C)c3nc21`: the “activity change, negative = inhibition” value was -22.5% (inactive).

On to `Cc1ccc2onc(CC(=O)N3CCN(c4ccc(Cl)cc4)CC3)c2c1`, for which the “activity change, negative = inhibition” value was -15.9% (inactive).

Turning to `CCOC(=O)c1c(S(=O)(=O)NCC(=O)Nc2ccc(Cl)c(C(F)(F)F)c2)c(C)n(C)c1C`, the “activity change, negative = inhibition” value is -4.42% (inactive).

Turning to `COc1ccc(Cl)cc1-n1c(CCC(=O)O)ccc1-c1ccc(C)cc1`, the “activity change, negative = inhibition” value is -0.718% (inactive).

Consider `Cn1c(=O)oc2cc(S(=O)(=O)CCC(=O)NCCc3ccc(Cl)cc3)ccc21`, for which the “activity change, negative = inhibition” value is -13.5% (inactive).

On to `N#Cc1ccc(OCC(=O)Nc2nc(-c3ccccn3)cs2)cc1`, for which the Potency is 22.4 µM (active).

Consider `Cc1ccc(-n2c(=O)c3cccnc3n2CC(=O)Nc2ccccc2C(F)(F)F)cc1C`, for which the “activity change, negative = inhibition” value was -2.51% (inactive).

As for `Cn1c(=O)c2c(-c3ccccc3Br)n(Cc3ccccc3)cc2n(C)c1=O`, the “activity change, negative = inhibition” value is -13.1% (inactive).

With `Cc1cccc(N2CCN(c3ccc(C(N)=O)cc3[N+](=O)[O-])CC2)c1C`, the “activity change, negative = inhibition” value was -7.46% (inactive).

Consider `COC(=O)c1ccc(NC(=O)CSc2n[nH]c(-c3ccccc3)n2)cc1`, for which the “activity change, negative = inhibition” value was -21% (inactive).

As for `O=C(O)CCC(=O)N(Cc1cccs1)Cc1cccs1`, the Potency was 20 µM (active).

Take `Cc1ccc(S(=O)(=O)NCc2nc3nc(C)cc(C)n3n2)cc1`: the “activity change, negative = inhibition” value was -23% (inactive).

Turning to `CCc1ccccc1NC(=O)Cn1c(=O)n(CC2CCC(C(=O)NCCc3ccccc3)CC2)c(=O)c2ccccc21` (stereo not given), the “activity change, negative = inhibition” value is -0.518% (inactive).

Take `COc1ccc2c(c1)Cc1sc(NC(=O)c3ccccc3Br)nc1-2`: the “activity change, negative = inhibition” value was -17.5% (inactive).

Consider `CCCc1nn2c(=O)cc(COC(=O)c3ccc(NC(=O)C(C)Oc4ccccc4)cc3)nc2s1` (stereo not given), for which the “activity change, negative = inhibition” value was -0.486% (inactive).

On to `O=Cc1ccc(OCc2cn3ccccc3n2)cc1`, for which the “activity change, negative = inhibition” value was -5.21% (inactive).

`C=CCSc1nnc(N2C(=O)C(O)=C(C(=O)c3ccco3)C2c2ccc(F)cc2)s1` (stereo not given): the “activity change, negative = inhibition” value is -17.6% (inactive).

Turning to `COc1ccc(S(=O)(=O)NCCSc2nnnn2-c2ccccc2)cc1`, the “activity change, negative = inhibition” value was -11% (inactive).

For `CC(C)CC(=O)NCC(c1ccc2c(c1)OCO2)N1CCN(c2ccc(F)cc2)CC1` (stereo not given), the “activity change, negative = inhibition” value was -22.4% (inactive).

With `Cc1cc(C(=O)OCC(=O)NCc2ccco2)c(C)n1-c1ccccc1`, the Potency is 14.1 µM (active).

For `CC(C)(C)CC(=O)Nc1nnc(SCC(=O)NCc2cccs2)s1`, the “activity change, negative = inhibition” value was -15.9% (inactive).

Consider `Cc1ccc2c(c1)c1c(c(=O)n(-c3ccccc3)c(=O)n1CC(=O)c1ccc(Cl)cc1)n2C`, for which the “activity change, negative = inhibition” value is -10.5% (inactive).

Take `CCN(CC)c1ccc(NC(=O)Cn2nc3c(cc2=O)CCCC3)c(C)c1`: the “activity change, negative = inhibition” value is -11.4% (inactive).

On to `COc1ccc(Nc2ncc(C(=O)Nc3cc(C)ccc3OC)c3ccccc23)cc1`, for which the “activity change, negative = inhibition” value is -16.5% (inactive).

Take `Cc1cc(C)cc(NS(=O)(=O)c2ccc(-c3cc(C)no3)s2)c1`: the “activity change, negative = inhibition” value is 5.56% (inactive).

`CC(Oc1ccccc1)C(=O)NN1Cc2ccccc2C1=N` (stereo not given): the “activity change, negative = inhibition” value was 6.77% (inactive).

The record behind these values is PubChem BioAssay AID588591 (National Center for Advancing Translational Sciences (NCATS), 2011).
